The panel holds about 83,000 compounds, 20% with a hit somewhere; the sample as a whole holds those more often.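 How to read the values: 0–100, growth inhibition (40 = 60% inhibited); 0, no net growth; -100 to 0, cell death (-40 = 40% of starting cells died; -100 = all dead).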 Unmarked numbers belong to inactive results. The source made the active and inactive calls.

The test system of the experiment is SR leukemia. The experiment in a line: NCI-60 one-dose screen, 48 h (100 = growth as untreated, 0 = no growth, -100 = all killed). The note with it: 10 µM unless noted. The procedure: Growth inhibition of the SR human tumor cell line is measured as a screen for anti-cancer activity. Cells are grown in 96 well plates and exposed to the test compound for 48 hours. Compounds are tested at a single concentration, which is 10^-5 M for most compounds. The reported endpoint is percent growth (GI% or GIPRCNT), where numbers from 0 - 100% represent growth inhibition, and numbers from -100% - 0 represent cell death. For example, a value of 40 represents 60% growth inhibition. A value of 0 means no net growth occurred over the course of the experiment. A value of -40 indicates 40% of cells at the beginning of the experiment died by the end of the experiment. A value of -100 means all cells are dead at the end of the experiment.
NCI-60 Human Tumor Cell Lines Screen was performed using the standard one-dose NCI protocol, which is described in more detail at https://dtp.cancer.gov/discovery_development/nci-60/default.htm.
Compounds with GIPRCNT values below 10 were considered active. Activity score was based on GIPRCNT using the following formula: […]
Score is 0 for GIPRCNT values of 100 or above, 50 for GIPRCNT values of 0, and 100 for GIPRCNT values of -100.
On to `O=c1c2sc3ncc(Cl)cc3c2nnn1-c1cccc(Cl)c1`, for which the growth was 77.7%.

With `CC1(C)CC[C@]2(C(=O)N3CCNCC3)CC[C@]3(C)C(=CC[C@@H]4[C@@]5(C)CCC(=O)C(C)(C)[C@@H]5CC[C@]43C)[C@@H]2C1`, the growth was 109%.

On to `O=C(NNC(=S)Nc1ccccc1)c1ccc(Nc2ncnc3c2cnn3-c2cccc(Br)c2)cc1`, for which the growth was 115%. Take `O=C(/C=C/c1ccccc1)C(Br)C(Br)c1ccccc1` (stereo not given): the growth is -28% (active). As for `NCCCOc1cc2ccccc2cc1C(=O)NCCCOc1cc2ccccc2cc1C(=O)Nc1ccc(Cl)cc1O`, the growth was -7.88% (active). For `Cc1cc(C)c(C#N)c(SCC(=O)c2sc3c(C#N)c(C)cc(C)[n+]3c2[O-])n1` the value was 5.47% (active). For `Cc1[nH]n(C(=O)c2ccncc2)c(=O)c1N=Nc1ccc(O)c(C(=O)O)c1` the value was 10.1%; for `COc1ccc2c(c1)N(CCO)C1=C(C(=O)OC1)C2c1cccc(Br)c1` (stereo not given), 17.8%; for `O=[N+]([O-])c1cccc(N=C(Nc2cccc([N+](=O)[O-])c2)c2ccccc2)c1`, 70.4%.

Consider `COc1ccc(C2CC(c3cccc(Nc4ccnc5cc(Cl)ccc45)c3)=NN2c2ccc(Cl)cc2)cc1` (stereo not given), for which the growth was 69.7%. With `C=CCOc1c(Br)cc(Br)cc1Br`, the growth was 34.8%. Under `CC(=O)c1cc(C(=O)c2ccc3c(c2)Sc2ccccc2N3)c2c(C)cccn12` stands 12.8%; under `COc1ccc(C(=O)c2cc(C)c(OC)c(C)c2)cc1OC(=O)CCl`, 2.99% (active); under `CCCCN(CCCC)CCC(=O)c1ccc(OC)c2ccccc12`, 38.9%. Regarding `COCCOCCOCc1n(Cc2ccc3ccccc3n2)c2ccccc2[n+]1Cc1ccc2ccccc2c1`, the growth is -37.1% (active).

With `CN(C)c1ccc(/C=N/Nc2nnc3n2N=C(c2ccc(Cl)cc2)CS3)cc1`, the growth is 94.1%. Under `Nc1ccc(N(O)/C=C2\C=CC=CC2=O)cc1N` stands 95.3%; under `COc1ccc(-c2n[nH]nc2-c2cc(OC)c3c(c2)OCO3)cc1`, -30.8% (active). For `CC(C)CC(NC(=O)OCC1c2ccccc2-c2ccccc21)C(=O)O` (stereo not given), the growth was 93.7%. `Cc1ccc(-c2cnc3sc4ccc(Cl)cc4n23)cc1`: the growth is 111%. In the case of `COc1ccc(C2CC(c3ccc(Nc4ccnc5cc(Cl)ccc45)cc3)=NN2c2ccccc2)cc1` (stereo not given), the growth is 81%. Regarding `CCC(C)C1NC(=O)c2nc(oc2-c2ccccc2)-c2csc(n2)-c2csc(n2)-c2nc(oc2C)-c2coc(n2)CNC(=O)C(C(C)CC)NC1=O` (stereo not given), the growth was -47.8% (active). As to `C#CC[C@@H]1C[C@]2(C)[C@H]3CC[C@@H]4[C@H]5C(C(=C)C)CC[C@]5(C(=O)NCCCCCCCCN)CC[C@@]4(C)[C@]3(C)CC[C@H]2C(C)(C)[C@H]1OC(C)=O` (stereo not given in full), the growth is -16% (active). Under `COc1cccc(CC(C)=C(c2ccc(OCCCN(C)C)cc2)c2ccc(OCCCN(C)C)cc2)c1` stands -49.1% (active). In the case of `Cc1ccc(Nc2nc(NCCO)c3ccccc3n2)cc1C`, the growth was 19%.

With `Cc1cc(C)c2c(NC(=O)Nc3ccc(Cl)c(Cl)c3)n[nH]c2n1`, the growth was 96.6%.

Regarding `CCN(C(=O)Nc1cccc2ccccc12)c1ccccc1`, the growth is 90.2%. Under `C=CCn1c(C)nc2cc(Nc3nc(Nc4ccc5nc(C)n(CC=C)c5c4)nc4ccccc34)ccc21` stands 106%. Under `COc1ccc2[nH]c(O)c(/C=c3/ccc4c(c3)N=C(c3ccc(C(F)(F)F)cc3)N=4)c2c1` stands 62.6%; under `N#Cc1ccc(NC(=O)Nc2nc3ccc(OC(F)(F)F)cc3s2)cc1`, -38.4% (active); under `CCOC(=O)C1=C(C)NC(SCc2nnc(-c3ccc(Cl)cc3)o2)=NC1c1ccc(Cl)cc1` (stereo not given), 42.9%. Under `COc1cc2c(cc1OC)C(=O)OC2` stands 106%. In the case of `COc1ccc(C(=O)c2c(N)nc3n2CCCC3)cc1OC`, the growth was 84.3%.

`O=[N+]([O-])c1cccc([I+]c2ccccc2)c1`: the growth was 16.6%. For the molecule `COc1c(C(=O)/C=C/c2ccc(C)o2)c(O)cc2occc12`, the growth was 42.8%. Regarding `COc1ccc(/C=c2\c(=O)n(-c3ccccc3)c3nn4c(n23)=NNC42CCCCC2)cc1`, the growth was 115%. Regarding `O=Cc1ccc2nc(C(Cl)(Cl)Cl)ccc2c1`, the growth was 93.2%. Under `CC(=O)N1N=C(c2ccc(C)cc2)CC1c1cn(-c2ccccc2)nc1-c1cccc(Nc2ccnc3cc(Cl)ccc23)c1` (stereo not given) stands -4.15% (active); under `[Ag].[Ag].[NH-]S(=O)(=O)c1ccc(N=Nc2cc(N=Nc3ccc(S([NH-])(=O)=O)cc3)c3c(NC(=O)C(Cl)Cl)cccc3c2OC(=O)C(Cl)Cl)cc1.[c-]1nccs1.[c-]1nccs1`, 72.1%; under `C#CC[C@@H]1C[C@]2(C)[C@H]3CC[C@@H]4[C@H]5C(C(=C)C)CC[C@]5(C(=O)NCCN(CCN)CCN)CC[C@@]4(C)[C@]3(C)CC[C@H]2C(C)(C)[C@H]1OC(C)=O` (stereo not given in full), -0.547% (active).
